# Laboratory results: PubChem BioAssay (NCI)
# The panel holds about 79,000 compounds, 15% with a hit somewhere; the sample as a whole holds those more often. A number with no mark means an inactive call. Calls of active or inactive are those of the source. Cut-off read from the data, not from the text of the source: active = growth inhibition above about 70%; inactive = the rest.
# Assays:
# [1] = NCI Yeast Anticancer Drug Screen. Data for the rad52 strain (AID 147);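 note: 0% = growth of vehicle-treated control cultures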; conditions: S. cerevisiae rad52 mutant growth inhibition, active compounds read high
# In short: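 Compounds are applied to a genetically defined yeast strain lacking normal DNA damage repair, and inhibition of growth is expressed relative to cultures given vehicle only.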
# [2] = NCI Yeast Anticancer Drug Screen. Data for the wt1 strain (AID 149);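 note: 0% = growth of vehicle-treated wt1 cultures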; conditions: S. cerevisiae wt1 strain (SPY 50644) growth inhibition, active compounds read high
# In short: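 wt1 strain grown with compound or vehicle; inhibition taken from the growth difference.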
# [3] = NCI Yeast Anticancer Drug Screen. Data for the rad50EPP+ strain (AID 151);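 note: 0% = growth of vehicle-treated control cultures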; conditions: S. cerevisiae rad50 mutant strain, active compounds read high
# In short: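 Compounds were applied to the rad50EPP+ yeast strain, which bears a defined DNA repair alteration, and growth inhibition was determined relative to vehicle-treated cultures.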
# [4] = NCI Yeast Anticancer Drug Screen. Data for the mgt1 strain (AID 153); conditions: S. cerevisiae mgt1 mutant growth inhibition, active compounds read high
# In short: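 Strain: mgt1 yeast, one of a set carrying defined DNA damage repair or cell cycle control alterations. Compound-treated growth compared with vehicle.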
# [5] = NCI Yeast Anticancer Drug Screen. Data for the rad50 strain (AID 155);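 note: 0% = growth of vehicle-only cultures of the same strain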; conditions: S. cerevisiae rad50 strain growth inhibition, active compounds read high
# In short: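 DNA repair mutant yeast, compound exposure, growth read-out; inhibition is taken relative to vehicle.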
# [6] = NCI Yeast Anticancer Drug Screen. Data for the mec2-1 strain (AID 157); conditions: S. cerevisiae mec2-1 strain, active compounds read high
# In short: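 Strain: mec2-1 (DNA repair/cell cycle alteration). Compound exposure, then growth measured; inhibition expressed relative to vehicle.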
# [7] = NCI Yeast Anticancer Drug Screen. Data for the rad14 strain (AID 159);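 note: 0% = growth of vehicle-treated control cultures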; conditions: S. cerevisiae rad14 strain growth inhibition, active compounds read high
# In short: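 DNA repair-defective yeast, compound-exposed; % growth inhibition derived by comparison with vehicle-treated controls.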
# [8] = NCI Yeast Anticancer Drug Screen. Data for the sgs1 mgt1 strain (AID 161);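 note: 0% = growth of cultures given vehicle only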; conditions: S. cerevisiae sgs1 mgt1 strain, active compounds read high
# In short: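 Genetically altered yeast, compound exposure, growth inhibition relative to vehicle.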
# [9] = NCI Yeast Anticancer Drug Screen. Data for the CLN2oe strain (AID 163);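 note: 0% = growth of vehicle-only control cultures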; conditions: S. cerevisiae CLN2oe strain, active compounds read high
# In short: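 Growth of a genetically modified yeast strain is measured after compound exposure and compared with cultures given vehicle alone.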
# [10] = NCI Yeast Anticancer Drug Screen. Data for the cln2 rad14 strain (AID 165);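 note: 0% = growth equal to vehicle treated cultures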; conditions: S. cerevisiae cln2 rad14 strain, active compounds read high
# In short: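 Compounds are applied to the cln2 rad14 yeast strain, and growth is then compared with that of vehicle-treated cultures to give inhibition.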
# [11] = NCI Yeast Anticancer Drug Screen. Data for the bub3 strain (AID 167); conditions: S. cerevisiae bub3 mutant strain, active compounds read high
# In short: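 In this screen, a yeast mutant lacking normal mitotic checkpoint function is challenged with compound. Relative growth versus vehicle gives the inhibition value.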
# [12] = NCI Yeast Anticancer Drug Screen. Data for the wt2 strain (AID 169);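 note: 0% = growth of vehicle-treated yeast cultures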; conditions: S. cerevisiae wt2 strain growth inhibition, active compounds read high
# In short: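 This strain belongs to a panel of yeast strains with defined genetic alterations in DNA damage repair or cell cycle control. Compounds are applied, and growth inhibition is measured against vehicle-treated cultures.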
# [13] = NCI Yeast Anticancer Drug Screen. Data for the mlh1 strain (AID 171);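 note: 0% = growth of vehicle-treated control cultures of the same strain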; conditions: S. cerevisiae mlh1 strain growth inhibition, active compounds read high
# In short: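 Growth of the mutant yeast strain after compound exposure, expressed as inhibition relative to vehicle-only controls.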
# [14] = NCI Yeast Anticancer Drug Screen. Data for the sgs1 strain (AID 173);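 note: 0% = growth of vehicle-only control cultures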; conditions: S. cerevisiae sgs1 mutant, active compounds read high
# In short: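 Growth of a yeast strain bearing a defined genetic alteration is measured after compound treatment. Inhibition is expressed relative to vehicle-only controls.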
# [15] = NCI Yeast Anticancer Drug Screen. Data for the mlh1 rad18 strain (AID 175); conditions: S. cerevisiae mlh1 rad18 strain growth inhibition, active compounds read high
# In short: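 Read-out is yeast growth inhibition, calculated against vehicle-only controls. The compound was applied to a strain engineered with DNA damage repair alterations.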
# [16] = NCI Yeast Anticancer Drug Screen. Data for the rad18 strain (AID 177); conditions: S. cerevisiae rad18 mutant growth inhibition, active compounds read high
# In short: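 Growth of the mutant yeast strain after compound exposure, normalised to vehicle-only cultures.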
# [17] = at 5.0 µM (retest, dose inferred, filed as 0.5)
# [18] = at 50.0 µM (retest, dose inferred, filed as 5.0)
compound,measurement,setting,value
Nc1nc2ccc(NCc3ccc(C(=O)NC(CCC(=O)O)C(=O)O)cc3)cc2c(=O)[nH]1 (stereo not drawn),growth inhibition,[1]; at 1.2 µM,-15%
same,growth inhibition,[1]; at 3.7 µM,-35%
same,growth inhibition,[1]; at 11.0 µM,-21%
same,growth inhibition,[1]; at 33.0 µM,32%
same,growth inhibition,[1]; at 100.0 µM,74% (active)
same,growth inhibition,[2]; at 1.2 µM,-6%
same,growth inhibition,[2]; at 3.7 µM,-17%
same,growth inhibition,[2]; at 11.0 µM,-19%
same,growth inhibition,[2]; at 33.0 µM,3%
same,growth inhibition,[2]; at 100.0 µM,55%
same,growth inhibition,[3]; at 1.2 µM,7%
same,growth inhibition,[3]; at 3.7 µM,-24%
same,growth inhibition,[3]; at 11.0 µM,-9%
same,growth inhibition,[3]; at 33.0 µM,-18%
same,growth inhibition,[3]; at 100.0 µM,5%
same,growth inhibition,[4]; at 1.2 µM,-14%
same,growth inhibition,[4]; at 3.7 µM,-14%
same,growth inhibition,[4]; at 11.0 µM,-24%
same,growth inhibition,[4]; at 33.0 µM,0%
same,growth inhibition,[4]; at 100.0 µM,26%
same,growth inhibition,[5]; at 1.2 µM,7%
same,growth inhibition,[5]; at 3.7 µM,-19%
same,growth inhibition,[5]; [17],3%
same,growth inhibition,[5]; at 11.0 µM,9%
same,growth inhibition,[5]; at 33.0 µM,23%
same,growth inhibition,[5]; [18],18%
same,growth inhibition,[5]; at 50.0 µM,22.1%
same,growth inhibition,[5]; at 100.0 µM,77% (active)
same,growth inhibition,[6]; at 1.2 µM,-4%
same,growth inhibition,[6]; at 3.7 µM,1%
same,growth inhibition,[6]; [17],-3%
same,growth inhibition,[6]; at 11.0 µM,8%
same,growth inhibition,[6]; at 33.0 µM,92% (active)
same,growth inhibition,[6]; [18],81% (active)
same,growth inhibition,[6]; at 50.0 µM,75.3% (active)
same,growth inhibition,[6]; at 100.0 µM,97% (active)
same,growth inhibition,[7]; at 1.2 µM,-20%
same,growth inhibition,[7]; at 3.7 µM,-19%
same,growth inhibition,[7]; at 11.0 µM,-31%
same,growth inhibition,[7]; at 33.0 µM,-5%
same,growth inhibition,[7]; at 100.0 µM,55%
same,growth inhibition,[8]; [17],21%
same,growth inhibition,[8]; [18],18%
same,growth inhibition,[8]; at 50.0 µM,25%
same,growth inhibition,[9]; at 1.2 µM,10%
same,growth inhibition,[9]; at 3.7 µM,7%
same,growth inhibition,[9]; at 11.0 µM,-5%
same,growth inhibition,[9]; at 33.0 µM,2%
same,growth inhibition,[9]; at 100.0 µM,6%
same,growth inhibition,[10]; [17],25%
same,growth inhibition,[10]; [18],25%
same,growth inhibition,[10]; at 50.0 µM,8.85%
same,growth inhibition,[11]; at 1.2 µM,-7%
same,growth inhibition,[11]; at 3.7 µM,6%
same,growth inhibition,[11]; [17],12%
same,growth inhibition,[11]; at 11.0 µM,-4%
same,growth inhibition,[11]; at 33.0 µM,6%
same,growth inhibition,[11]; [18],-24%
same,growth inhibition,[11]; at 50.0 µM,30.9%
same,growth inhibition,[11]; at 100.0 µM,76% (active)
same,growth inhibition,[12]; at 1.2 µM,-24%
same,growth inhibition,[12]; at 3.7 µM,-23%
same,growth inhibition,[12]; at 11.0 µM,-22%
same,growth inhibition,[12]; at 33.0 µM,-26%
same,growth inhibition,[12]; at 100.0 µM,-17%
same,growth inhibition,[13]; at 1.2 µM,-5%
same,growth inhibition,[13]; at 3.7 µM,2%
same,growth inhibition,[13]; at 11.0 µM,0%
same,growth inhibition,[13]; at 33.0 µM,11%
same,growth inhibition,[13]; at 100.0 µM,39%
same,growth inhibition,[14]; at 1.2 µM,-3%
same,growth inhibition,[14]; at 3.7 µM,9%
same,growth inhibition,[14]; at 11.0 µM,6%
same,growth inhibition,[14]; at 33.0 µM,6%
same,growth inhibition,[14]; at 100.0 µM,51%
same,growth inhibition,[15]; [17],6%
same,growth inhibition,[15]; [18],2%
same,growth inhibition,[15]; at 50.0 µM,59.4%
same,growth inhibition,[16]; at 1.2 µM,-11%
same,growth inhibition,[16]; at 3.7 µM,1%
same,growth inhibition,[16]; at 11.0 µM,-12%
same,growth inhibition,[16]; at 33.0 µM,5%
same,growth inhibition,[16]; at 100.0 µM,63%
